{"source": "the supplement of paper PMC10338343", "note": "± gives the standard deviation."}
{"tested_on": "MILI (PIWIL2) piRISC loaded with L1MC piRNA (26 nt)", "experiment": "pre-steady-state target cleavage rate (min^-1); guide: L1MC piRNA 5'p-UAACUAAAUACUAUGCAAGCUGUAGG; MIWI and MILI are mouse PIWI proteins and EfPiwi is from a freshwater sponge; tags in brackets are library labels; higher = faster piRNA-guided slicing of the target", "settings": "auxiliary factor: none (no GTSF1)", "in_short": "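Active affinity-purified piRISC (1 nM) loaded with one synthetic guide was mixed with a transcribed, DNA-blocked target RNA library (0.1 nM), with or without 500 nM GTSF1 partner protein, in HEPES–potassium acetate buffer at 33 °C for 0–8 or 0–960 min. Uncleaved targets were sequenced, normalised to depth and to weakly complementary targets, and pooled across three trials, with k3 capped at 0.0001 min^-1. The pre-steady-state cleavage rate was determined with a burst-and-steady-state fit.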"}
{"sequence": "UCCUGCUACAGCUUGCAUAGAUAUUAGAAA", "pre-steady-state target cleavage rate": "< 0.0001"}
{"sequence": "UCCUGGAUGUCCUUGCAUACAAUUUAGUUA", "pre-steady-state target cleavage rate": "0.00248 ± 0.0024"}
{"sequence": "UCCUGGAUGUCGAACGUAAGUAUUUAGUUC [g2:g12:cont:t1C]", "pre-steady-state target cleavage rate": "< 0.0001"}
